Test [1] deals with Plasmodium falciparum Sir2 (PF13_0152, Sir2A). Nature of the test: pfSir2 binders on small-molecule microarrays, primary screen, biochemical, small-molecule microarray, 635 nm fluorescence (AID 1098).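 Further: score merges spot fluorescence intensity with its signal-to-noise ratio.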 The note with it: small-molecule microarray binding, fluorescence 635 nm; higher = more signal.
Test [2] is described as follows: small-molecule microarray binders of probe aDKK1, primary screen, biochemical, biotinylated probe, 635/667 nm fluorescence (AID 1099).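 Further: score merges 667nm spot fluorescence with signal to noise across triplicate slides; reference of the scale not given here.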 The note with it: higher = more signal.
A short description of test [3]: small-molecule microarray binders of probe aCHRDL2, primary screen, biochemical, biotinylated probe, 635/667 nm fluorescence (AID 1100). The note with it: higher = more signal.
A short description of test [4]: splicing luciferase reporter signal modulators, primary screen, spliceosome inhibition project, cell-based, HEK293, splice +/- reporter (AID 1101).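 Further: HEK293 cells carrying a splicing-competent luciferase reporter gene; test concentration not given here.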 The note with it: luminescence, 24 h, higher = more signal, called active from +8 up or from −8 down. For orientation: In a reporter assay the amount or activity of a reporter protein is the signal.
Test [5] has as its target Fibroblast growth factor 10 (Homo sapiens) (UniProt O15520). Nature of the test: FGF10 binders on small-molecule microarrays, primary screen, biochemical, small-molecule microarray, 635 nm fluorescence (AID 1102). The note with it: FGF10 binding, fluorescence 635 nm, higher = more signal.
The test system of test [6] is glycogen synthase kinase-3 (GSK3A per assay name; protocol says GSK3B). Nature of the test: GSK3 binders on small-molecule microarrays, primary screen, biochemical, small-molecule microarray, 635 nm fluorescence, GSK3A (AID 1103). Further: the record names both GSK3A and GSK3B. The note with it: small-molecule microarray binding, fluorescence 635 nm; higher = more signal.
Test [7] addresses Epidermal growth factor receptor (Homo sapiens) (UniProt P00533). Nature of the test: EGFR binders on small-molecule microarrays, primary screen, biochemical, small-molecule microarray, 635 nm fluorescence (AID 1104).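 Further: score merges 667 nm emission intensity with spot signal to noise over triplicate slides.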 The note with it: EGFR binding, higher = more signal.
Test [8] addresses Follistatin-related protein 3 (Homo sapiens) (UniProt O95633). Nature of the test: FSTL3 binders on small-molecule microarrays, primary screen, biochemical, small-molecule microarray, 635 nm fluorescence (AID 1105).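 Further: score merges emission near 667 nm and signal to noise per printed spot across three slides.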 The note with it: FSTL3 binding, higher = more signal.
The target in test [9] is Dickkopf-related protein 1 (Homo sapiens) (UniProt O94907). Nature of the test: DKK1 binders on small-molecule microarrays, primary screen, biochemical, small-molecule microarray, 635 nm fluorescence scan (AID 1106).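 Further: score merges emission near 667 nm with signal to noise over three replicate slides.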 The note with it: DKK1 binding, higher = more signal.
Sequence of Dickkopf-related protein 1 (Homo sapiens) (O94907 whole entry, looked up): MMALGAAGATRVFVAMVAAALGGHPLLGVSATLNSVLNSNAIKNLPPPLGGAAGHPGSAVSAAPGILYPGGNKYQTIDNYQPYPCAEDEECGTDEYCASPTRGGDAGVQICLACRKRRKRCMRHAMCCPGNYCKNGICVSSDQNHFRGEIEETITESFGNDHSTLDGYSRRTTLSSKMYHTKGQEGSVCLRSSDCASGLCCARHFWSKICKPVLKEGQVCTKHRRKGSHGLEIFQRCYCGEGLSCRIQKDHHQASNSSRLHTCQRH
For test [10], the system named is Inhibin beta A chain (activin A). Nature of the test: INHBA (activin A) binders on microarrays, primary screen, biochemical, small-molecule microarray, 635 nm fluorescence scan (AID 1107).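 Further: mouse activin A protein probed at 4.33 µg/mL on printed slides; score merges bound-protein fluorescence near 667 nm with spot signal-to-noise.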 The note with it: small-molecule microarray binding, higher = more signal.

The structures appear in SMILES notation. Calls of active or inactive are those of the source.

Sequence of Follistatin-related protein 3 (Homo sapiens) (O95633 whole entry, looked up): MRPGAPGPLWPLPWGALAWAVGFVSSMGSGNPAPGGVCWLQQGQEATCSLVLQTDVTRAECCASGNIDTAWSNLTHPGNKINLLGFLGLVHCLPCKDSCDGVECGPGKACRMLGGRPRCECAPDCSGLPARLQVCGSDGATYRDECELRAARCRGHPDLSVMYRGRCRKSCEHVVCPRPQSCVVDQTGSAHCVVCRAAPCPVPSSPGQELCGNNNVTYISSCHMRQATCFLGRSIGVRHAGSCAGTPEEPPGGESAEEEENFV
Sequence of Epidermal growth factor receptor (Homo sapiens) (P00533 whole entry, looked up): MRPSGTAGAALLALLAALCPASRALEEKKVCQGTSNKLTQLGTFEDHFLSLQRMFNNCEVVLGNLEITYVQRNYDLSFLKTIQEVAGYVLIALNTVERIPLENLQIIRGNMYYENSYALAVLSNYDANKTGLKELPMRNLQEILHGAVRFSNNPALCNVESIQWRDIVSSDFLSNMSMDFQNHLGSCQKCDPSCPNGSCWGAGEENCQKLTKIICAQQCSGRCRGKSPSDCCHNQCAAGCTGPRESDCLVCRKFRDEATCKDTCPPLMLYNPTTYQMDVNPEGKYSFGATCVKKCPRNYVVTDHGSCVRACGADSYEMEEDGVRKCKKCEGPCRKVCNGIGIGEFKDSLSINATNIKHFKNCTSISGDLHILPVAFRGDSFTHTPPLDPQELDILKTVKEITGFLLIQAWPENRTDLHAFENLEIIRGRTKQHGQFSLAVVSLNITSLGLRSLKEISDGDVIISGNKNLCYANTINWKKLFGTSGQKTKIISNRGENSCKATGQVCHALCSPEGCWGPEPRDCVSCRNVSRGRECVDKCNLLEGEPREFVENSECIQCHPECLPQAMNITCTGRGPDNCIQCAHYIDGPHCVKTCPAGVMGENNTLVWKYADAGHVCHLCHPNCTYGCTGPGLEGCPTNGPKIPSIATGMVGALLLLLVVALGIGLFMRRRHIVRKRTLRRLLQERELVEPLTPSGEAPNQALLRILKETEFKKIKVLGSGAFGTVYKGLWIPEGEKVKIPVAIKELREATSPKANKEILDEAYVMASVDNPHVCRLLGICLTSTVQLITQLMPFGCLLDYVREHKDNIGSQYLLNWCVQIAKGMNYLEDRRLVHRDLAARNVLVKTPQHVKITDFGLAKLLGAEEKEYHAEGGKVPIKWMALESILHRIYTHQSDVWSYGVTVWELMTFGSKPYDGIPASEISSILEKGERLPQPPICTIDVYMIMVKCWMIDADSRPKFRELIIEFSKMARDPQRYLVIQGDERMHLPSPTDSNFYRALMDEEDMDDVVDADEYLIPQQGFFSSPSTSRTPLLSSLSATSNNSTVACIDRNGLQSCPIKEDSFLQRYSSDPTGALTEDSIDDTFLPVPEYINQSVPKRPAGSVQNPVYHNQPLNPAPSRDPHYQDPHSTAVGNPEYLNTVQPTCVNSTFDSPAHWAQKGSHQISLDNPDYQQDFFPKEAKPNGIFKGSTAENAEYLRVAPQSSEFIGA
Sequence of Fibroblast growth factor 10 (Homo sapiens) (O15520 whole entry, looked up): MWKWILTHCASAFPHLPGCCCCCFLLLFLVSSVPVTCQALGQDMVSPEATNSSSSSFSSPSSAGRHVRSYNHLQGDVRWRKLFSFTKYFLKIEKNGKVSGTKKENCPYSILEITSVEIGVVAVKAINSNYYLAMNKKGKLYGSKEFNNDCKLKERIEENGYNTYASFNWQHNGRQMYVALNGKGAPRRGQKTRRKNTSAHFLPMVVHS

Turning to `COC(=O)C(CC#Cc1ccc2c(c1)[C@]1(C(=O)N2)[C@H](c2ccccc2OCCO)N2[C@H](c3ccccc3)[C@H](c3ccccc3)OC(=O)[C@H]2[C@@H]1C(=O)Nc1nc2ccccc2s1)C(=O)OC`, the composite z-score is 1.21 in test [1]; -0.0226 in [2]; -0.0159 in test [3]; 1.3 in [5]; 1.21 in [6]; 0.312 in test [7]. Besides, the composite z-score in test [8] came to 0.806; in test [9], 0.171; in [10] it was 0.245. The z-score in [4] is -0.333 (inactive).

In the case of `CCCc1cc2c(n1Cc1ccc(OC)cc1)C(C)C1CN(C(=O)c3ccccc3)C(C)(C(=O)OC)C21` (stereo not given), the composite z-score was 0.862 in test [1]; 1.27 in [2]; 1.59 in [3]; 0.303 in test [5]; 0.482 in test [6]; -0.409 in test [7]. Also, the composite z-score is 0.324 in test [8], -1.71 in test [9] and 1.43 in test [10]. The z-score in [4] is -1.94 (inactive).

In the case of `COC(=O)[C@@]1(Cc2ccccc2N=[N+]=[N-])N=C(c2ccc(OCCCO)cc2)O[C@H]1c1ccccc1`, the composite z-score was 1.34 in test [1]; 0.0665 in [2]; 0.87 in [3]; 0.818 in test [5]; -0.253 in test [6]; -0.285 in test [7]. Moreover, the composite z-score is 0.666 in test [8], -0.385 in [9] and 0.575 in test [10]. In test [4], the z-score is 2.25 (inactive).

Take `COCCOC(=O)N1C(=O)[C@@]2(c3ccccc31)[C@H](c1ccc(OCCO)cc1)N1[C@H](c3ccccc3)[C@H](c3ccccc3)OC(=O)[C@H]1[C@@H]2C(=O)NC[C@H](O)c1ccccc1`: the composite z-score was 1.32 in test [1]; 0.161 in [2]; 0.568 in [3]; 1.2 in [5]; 0.777 in [6]; 0.146 in test [7]. The composite z-score in test [8] is 1.38; in test [9], 0.362; in test [10], 0.526. For the same compound, the z-score in [4] was -0.353 (inactive).

`O=C1C2C=CC(C(O)c3ccc(Br)cc3)N(Nc3ccccc3)C2C(=O)N1c1ccccc1` (stereo not given): the composite z-score was 0.489 in test [1]; -0.0556 in test [2]; 0.504 in test [3]; 0.295 in test [5]; 0.435 in test [6]; 0.181 in test [7]. In addition, the results for the composite z-score in test [8], in [9] and in [10] were 0.429, -0.25 and 1.23, respectively. Also, the z-score in test [4] is 1.34 (inactive).

As for `CO[C@H]1O[C@H](CO)[C@@H](OC(=O)Nc2ccc(C(F)(F)F)cc2)[C@H](OC(=O)Nc2ccccc2)[C@H]1OC(=O)Nc1ccccc1`, the composite z-score in [1] was determined as 1.61; in [2], 0.995; in test [3], 0.832; in test [5], 1.33; in [6], 1.33; in [7], 0.375. For the same compound, the composite z-score is 1.2 in test [8], 0.0148 in test [9] and 0.0729 in test [10]. The z-score in test [4] is -0.624 (inactive).

On to `COCCOC(=O)N1C(=O)[C@@]2(c3cc(C#CCNC(N)=O)ccc31)[C@H](c1ccc(OCCO)cc1)N1[C@H](c3ccccc3)[C@H](c3ccccc3)OC(=O)[C@H]1[C@@H]2C(=O)N1CCN(c2ncccn2)CC1`, for which the composite z-score in [1] came to 0.832; in [2], 0.46; in test [3], 0.978; in test [5] it was 1.25; in test [6] it was 0.824; in [7], 0.612. Also, the composite z-score in test [8] is 1.3; in test [9], 0.564; in test [10], 1.46. Further, the z-score in [4] is -0.37 (inactive).

In the case of `COCCOC(=O)N1C(=O)[C@@]2(c3cc(C#CCCO)ccc31)[C@H](C(=O)NC[C@H](O)c1ccccc1)[C@H]1C(=O)O[C@H](c3ccccc3)[C@H](c3ccccc3)N1[C@@H]2c1ccccc1OCCO`, the composite z-score in test [1] came to 0.506; in [2], 0.437; in test [3] it was 0.426; in test [5] it was 1.32; in test [6] it was 1.33; in [7], 0.938. Besides, the composite z-score turned out to be 1.41 in test [8], 1.06 in [9] and 0.95 in test [10]. Further, in [4], the z-score is -0.183 (inactive).

With `O=C1c2ccccc2[C@](Cc2ccccc2I)(C(=O)NCC(F)(F)F)[C@H](c2ccc(CO)cc2)N1Cc1ccccc1`, the composite z-score in [1] was 1.14; in test [2] it was 0.0143; in test [3] it was 0.296; in test [5] it was 0.269; in test [6] it was 0.848; in test [7], -0.0654. The composite z-score was 0.871 in test [8], -0.316 in [9] and 0.545 in test [10]. Besides, the z-score in [4] is -0.507 (inactive).

As to `CC(C)NC(=O)[C@@]1(Cc2ccccc2I)c2ccccc2C(=O)N(Cc2ccccc2C(F)(F)F)[C@H]1c1ccc(CO)cc1`, the composite z-score was 1.75 in test [1]; 0.474 in [2]; 0.594 in [3]; 0.157 in test [5]; 0.182 in test [6]; -0.251 in test [7]. Moreover, the composite z-score in test [8] is 0.0273; in test [9], -0.467; in test [10], 0.299. Besides, the z-score in test [4] was 0.4 (inactive).

The record behind these values is PubChem BioAssay.
